Experimental data reported in PubChem BioAssay AID504848 (National Center for Advancing Translational Sciences (NCATS), 2011).
Hit rate of the full screen: of about 2,300 compounds, about 1,400 (61%) were called active. Another 29% or so got no clear call; they are omitted. So high a share suggests a set chosen from earlier hits. This is one part of the list. Unmarked numbers belong to inactive results. Calls come from the whole dose curve; as a rule, active = well fitted inhibition curve with a large enough effect; inconclusive = small, poorly fitted or top-dose-only effect, or effect the other way; inactive = no such curve, though single readings can be large or run the other way.

Experiment: Confirmation screen for delayed death inhibitors of the malarial parasite plastid, 96 hour incubation; note: nearly all actives have a fitted effect of over 60% in size
Details: P. falciparum luciferase growth in erythrocytes; series mostly up to 28.7 µM; activity change, negative = inhibition: at the top concentration
Method in brief: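 Two-generation (96 h, 37 C) exposure of P. falciparum carrying an integrated firefly luciferase reporter in erythrocytes, 0.1% parasitemia and 2% hematocrit final, Albumax-supplemented RPMI. Luminescence decrease measures growth inhibition.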
% is set by controls: 0 for no effect and ±100 for the full control effect; potency is the fitted concentration of half-maximal effect.

SMILES	Potency	activity change, negative = inhibition [%]
O=C(CCCN1C(=O)/C(=C/c2cccs2)SC1=S)Nc1ccc(O)cc1	7.08 µM (active)	
Cc1ccc(-c2csc3nc[nH]c(=O)c23)cc1		-26.9
COc1ccc(NC(=O)Cc2coc3cc(C)c(C(C)C)cc23)cc1S(=O)(=O)N1CCOCC1	7.94 µM (active)	
Cc1c(C#N)c(NC(=O)CCl)n(Cc2ccccc2)c1C	4.47 µM (active)	
CC(=O)NC(=O)COC(=O)/C=C/c1c(C)nn(Cc2c(Cl)cccc2Cl)c1Cl		-64.7
C=CCNC(=O)c1onc(CSc2cccc3ccccc23)c1C(=O)O		-23.7
O=C1N=C(N2CCN(c3ccccc3)CC2)S/C1=C/c1cccs1	12.6 µM (active)	
CCCN1CCc2c(sc3nc(SCC)n(-c4ccccc4)c(=O)c23)C1	0.631 µM (active)	
CC(C)NC(=O)NC(=O)COC(=O)c1ccccc1Oc1ccccc1		-19.1
CC(C)C(=O)NCCSc1c[nH]c2ccccc12	3.98 µM (active)	
c1ccc2oc(Cc3ccc(Cc4nc5ccccc5o4)cc3)nc2c1	8.91 µM (active)	
Clc1cccc(OCCCCCN2CCOCC2)c1		-30
CC(C)(C)c1nc(SCC(=O)Nc2ccc(N3CCOCC3)cc2)c2ccccc2n1	8.91 µM (active)	
CC(C)C(=O)N1CCN(c2ccc(NC(=O)c3ccco3)cc2Cl)CC1	6.31 µM (active)	
CCOC(=O)C(=Cc1ccccc1OC)C(=O)OCC	12.6 µM (active)	
Cc1cccc(-n2ccc(=O)c(C(=O)Nc3ccc(S(=O)(=O)N4CCOCC4)cc3)n2)c1	5.01 µM (active)	
Cn1c(=O)[nH]c(=O)c2c1nc(SCCN1CCCCC1)n2CCCc1ccccc1	5.01 µM (active)	
Cc1ccc(NC2=C/C(=N\S(=O)(=O)c3cccs3)c3ccccc3C2=O)c(C)c1	0.0708 µM (active)	
O=[N+]([O-])c1cccc(/C=C/c2nc[nH]c2[N+](=O)[O-])c1	3.98 µM (active)	

SMILES	Potency	activity change, negative = inhibition [%]
Cc1ccc(S(=O)(=O)Nc2cccc3ncccc23)s1	3.98 µM (active)	
CC(C)(C)Sc1ccc([N+](=O)[O-])cc1C(=O)Nc1ccncc1	2.51 µM (active)	
S=c1[nH]nc(-c2cc(-c3ccccc3)n[nH]2)n1/N=C/C(Br)=C/c1ccccc1	3.98 µM (active)	
COc1cc(CNC(=O)CCn2nc(C)c3c(C)n(-c4ccccc4)nc3c2=O)cc(OC)c1OC	12.6 µM (active)	
CCOc1ccc(/C=C/[N+](=O)[O-])c2ccccc12	15.8 µM (active)	
CSc1nnc2c3ccccc3n(CCc3ccccc3)c2n1	15.8 µM (active)	
C=CCn1c(C)cc(C2=NNC(=NCc3ccccc3)SC2)c1C	14.1 µM (active)	
Cc1ccc(-c2nnc(N3CCOCC3)c3ccccc23)cc1S(=O)(=O)NCC1CCCO1 (configuration not stated)	2.51 µM (active)	
Cc1sc(NC(=O)c2c(F)cccc2F)nc1-c1ccccc1		6.15
COc1ccc(CCNC(=O)C2CCN(S(=O)(=O)c3ccc(OC)c(OC)c3)CC2)cc1OC	12.6 µM (active)	
COc1ccc(C(=O)CC(SCC(NC(C)=O)C(=O)O)c2ccc(Cl)cc2)cc1OC (configuration not stated)	11.2 µM (active)	
O=C(N/N=C/c1cccn1-c1ccc([N+](=O)[O-])cc1)c1cccnc1	11.2 µM (active)	
CC1(C)N=C(N)N=C(N)N1c1ccc(OCCCOc2ccccc2)c(Cl)c1	11.2 µM (active)	
O=C(CCl)c1ccc2c(c1)CCN2C(=O)C1CCCCC1	11.2 µM (active)	
CNC(=S)N(CCc1c(C)[nH]c2ccc(Cl)cc12)Cc1cccnc1	12.6 µM (active)	
CCOC(=O)Cn1nnnc1C(CC)N(Cc1cccs1)Cc1cc2ccc(OC)cc2[nH]c1=O (configuration not stated)	12.6 µM (active)	
CC(=O)Nc1cccc(C(=O)/C=C/c2ccc(C)cc2)c1	15.8 µM (active)	
C=CCC1(O)C(=O)N2C(=C1C(=O)OCC)c1ccc3ccccc3c1CC2(C)C (configuration not stated)	10 µM (active)	
O=S(=O)(c1ccc(Cl)c(Cl)c1)c1snnc1-c1ccccc1	7.94 µM (active)	

SMILES	Potency	activity change, negative = inhibition [%]
CC1C/C(=C/c2ccncc2)C(=O)/C(=C/c2ccncc2)C1 (configuration not stated)	3.55 µM (active)	
COc1cc([N+](=O)[O-])ccc1NC(=O)Nc1cccnc1	10 µM (active)	
COc1ccc2cc(C(=O)/C=C/c3cc(OC)c(O)c(OC)c3)ccc2c1	15.8 µM (active)	
COc1cccc(/C=C2\SC(=S)N(CCC(=O)N3CCCCC3CCO)C2=O)c1 (configuration not stated)	6.31 µM (active)	
Cc1cccc(C)c1OCc1cc(C(=O)N(C)Cc2nc3ccccc3[nH]2)no1	14.1 µM (active)	
COC(=O)C(=Cc1ccccc1[N+](=O)[O-])C(=O)OC	3.98 µM (active)	
C=CCn1c(SCc2cc(=O)n3cc(C)ccc3n2)nnc1-c1ccc(F)cc1	8.91 µM (active)	
COc1ccc(OC)c(-c2nc(C(=O)NC3CCN(Cc4ccccc4)CC3)cc3c2[nH]c2ccccc23)c1	4.47 µM (active)	
O=c1c(Cl)c(Cl)cnn1Cc1nnc(-c2ccc(Cl)cc2)o1	12.6 µM (active)	
CC(C)Cc1ccc(C(=O)Nc2ccc(Cc3ccncc3)cc2)o1	10 µM (active)	
CCc1ccc(N/C(SCc2cccc(F)c2)=C(/C#N)C(=O)NCc2ccco2)cc1	7.94 µM (active)	
CC1(C)Cc2c(ccc3ccccc23)C(c2cc3ccccc3oc2=O)=N1	4.47 µM (active)	
COc1ccc(C(=O)/C(=C\c2ccco2)N2C=CC=CC2=C(C#N)C#N)cc1	15.8 µM (active)	
Cc1ccc(Cl)cc1N1CCN(Cc2nc3c(c(=O)[nH]c(=O)n3C)n2CCc2ccccc2)CC1	3.98 µM (active)	
Cc1cc(C)cc(CC(Cc2nc3ccccc3[nH]2)c2nc3ccccc3[nH]2)c1 (configuration not stated)	1.12 µM (active)	
Cc1oc2c(c1C(=O)N1CCOCC1)C(=O)c1ccccc1C2=O	1.58 µM (active)	
C=C1C(=O)O[C@@H]2[C@H]1CC[C@H](C)[C@]1(O)CCC(=O)[C@@]21C	7.08 µM (active)	
O=C(CN1CCN(c2ccc(F)cc2)CC1)Nc1ccc(S(=O)(=O)N2CCOCC2)cc1	10 µM (active)	
CCOC(=O)C1CCN(c2c(NCc3ccc(C(=O)NCCC(C)C)cc3)c(=O)c2=O)CC1	1.12 µM (active)	
